Data as given in PubChem BioAssay AID1981 (Southern Research Specialized Biocontainment Screening …, 2009).
In all, about 2,200 compounds went through this assay and about 480 (22%) were called active. Only a sample is shown. Entries with a potency or affinity are not part of this list. A number with no mark means an inactive call. The rule behind the calls is not given here.

experiment: S. Typhimurium GFP fluorescence modified counterscreen for PhoP regulon inhibitor project dose response (AID 1981); conditions: 4 h; series mostly up to 150 µM; inhibition: at the top concentration;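 note: 0% = induced DMSO wells and 100% = uninduced wells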

| SMILES | inhibition [%] |
| --- | --- |
| CN(CCNS(=O)(=O)c1ccc2c(c1)oc(=O)n2C)Cc1ccccc1 | -17.6 |
| COc1ccc(-c2cnn3c(N)c(S(=O)(=O)C(C)(C)C)cnc23)cc1 | 6.45 |
| CC(=O)Nc1ccc(OC(=O)c2cccnc2)cc1 | -26.3 |
| N/C(=N\OC(=O)COc1ccc(Cl)cc1)c1cccnc1 | 4.11 |
| N/C(=N\OC(=O)Cc1ccc(Cl)cc1)c1cccnc1 | 16.3 |
| O=C(N/N=C/C1CC=CCC1)c1ccc(Cl)cc1O (configuration not stated) | 33.9 |
| O=C(N/N=C/C1C(c2ccccc2)C1(Cl)Cl)c1cccc(Cl)c1 (configuration not stated) | 14.5 |
| C/C(=C\C(=O)c1cccnc1)Nc1ccc(O)cc1 | -26.2 |
| O=C(N/N=C/c1ccc(Cl)cc1Cl)c1cccc(F)c1 | -13.2 |
| N#CC(CC(=O)c1ccc(F)cc1)c1ccc2c(c1)OCO2 (configuration not stated) | -2.1 |
| C/C(=N\NC(=S)Nc1ccc(F)cc1)c1ccc2c(c1)OCCO2 | -25.7 |
| C(=N\c1nc2ccccc2n1CCN1CCCCC1)/c1cccs1 | 2.07 |
| Cc1cccc(C(=O)Nc2nnc(Cc3c[nH]c4ccccc34)s2)c1 | 17.4 |
| CC1CN(C(=O)CCc2ccccc2)C(C)CN1C(=O)CCc1ccccc1 (configuration not stated) | -14.4 |
| Cc1cccc(OCCSCc2nc3ccccc3[nH]2)c1 | -3.83 |
| Cc1ccc(Cn2cnc3ccccc32)cc1 | -14.9 |
| Cc1ccc(-c2nnc(SCC(=O)N3CCCc4ccccc43)n2N)cc1 | -4.51 |
| Clc1ccc(-c2cnc3n2CCC3)cc1 | 20.7 |
| O=[N+]([O-])c1ccc(N2CCN(CCOc3nonc3-c3ccccc3)CC2)c(Cl)c1 | -17.7 |

| SMILES | inhibition [%] |
| --- | --- |
| Cc1occc1C(=O)n1cnc2ccccc21 | -9.62 |
| Nc1c(-c2ccccc2Cl)cnn1-c1cccc([N+](=O)[O-])c1 | -11.9 |
| C=C(C)C1Cc2cc3ccc(=O)oc3cc2O1 (configuration not stated) | -12.2 |
| CCOC(=O)C1=C(C)N(CCO)C(=O)NC1c1cccc(O)c1 (configuration not stated) | -4.28 |
| O=c1c2ccccc2nnn1Cc1ccccn1 | -6.94 |
| Cc1cc(C)c(C#N)c(SCC(O)CS(=O)(=O)Cc2ccccc2)n1 (configuration not stated) | -3.65 |
| Cc1cc(C(=O)N/N=C/c2cc(Br)cc(Br)c2OC(=O)c2ccccc2)n[nH]1 | -12.9 |
| Nc1nnc(CC(=O)N/N=C\c2cc([N+](=O)[O-])ccc2O)s1 | 11.5 |
| Cc1ccc(N=Nc2ccc(O)c(/C=N\NC(=O)c3ccc(N)cc3)c2)cc1C | 4.29 |
| Cc1cc(/C=N/NC(=O)c2cccc([N+](=O)[O-])c2)c(C)n1-c1ccc(Cl)cc1Cl | 11 |
| C/C(=N\NC(=O)C1CC1c1ccccc1)c1cccc([N+](=O)[O-])c1 (configuration not stated) | 3.97 |
| Cc1ccc2cccc(Oc3ncnc4scc(-c5ccccc5)c34)c2n1 | -10.1 |
| CN(C)c1ccnc(-n2cccc2/C=N/OCc2ccccc2)c1C#N | -15.6 |
| COc1ccc(OC)c(NC(=O)c2cc3c(Cl)nc4ccccc4c3s2)c1 | 0.23 |
| Cc1ccc(C)c(C(=O)NCc2ccncc2)c1 | -9.64 |
| COc1ccc(CN=C2Nc3ccccc3CS2)cc1 | 1.48 |
| O=c1c2cc(Br)ccc2nc(-c2ccccc2)n1O | 21.9 |
| CN1CCCC(OC(=O)c2ccc(Cl)cc2)C1 (configuration not stated) | 5.48 |
| NC(=S)c1cc2ccc(O)cc2oc1=O | 18.9 |

| SMILES | inhibition [%] |
| --- | --- |
| OCCCNc1nc(-c2ccc(Cl)cc2)nnc1-c1ccc(Br)cc1 | -7.67 |
| CCn1c(CNC(=O)COc2ccc(C(C)C)cc2)nnc1SCC(=O)Nc1ccccc1 | -1.91 |
| FC(F)(F)c1cc(C(F)(F)F)c2ccc(Oc3ccccc3)nc2n1 | 1.91 |
| Cc1cc(C)c2c(c1)NC(=O)C2(O)CC(=O)c1cccs1 (configuration not stated) | 7 |
| CC(C)(C)NC(=O)CSc1nnc(-c2ccncc2)o1 | 2.59 |
| COc1ccccc1/C=C1\CCCC2=C1Nc1nnnn1C2c1ccccc1OC (configuration not stated) | 13 |
| O=[N+]([O-])c1ccc(NCCCNS(=O)(=O)c2ccccc2)c(Cl)c1 | -2.82 |
| COC(=O)c1sccc1NC(=O)CSc1ccccc1NS(=O)(=O)c1ccc(Cl)cc1 | -3.4 |
| CCC(C)C(NC(=O)OCc1ccccc1)C(=O)OCN1C(=O)c2ccccc2C1=O (configuration not stated) | 5.7 |
| c1ccc(-c2ncnc3nc4n(c23)CCC4)cc1 | -1.03 |
| CCn1nnc(-c2ccccc2NC(=O)c2ccc(-n3cnnn3)cc2)n1 | -0.33 |
| Cc1cc(-c2csc(N)n2)c(C)n1C | -7.84 |
| COc1cc(NC(=O)Nc2cccc(Cl)c2)c(OC)cc1NC(=O)CN1CCCCC1 | 4.21 |
| Cc1cc(NCCN2CCOCC2)n2ncc(-c3ccccc3)c2n1 | 2.32 |
| CN(C)CCNc1nc(-c2ccccc2)nnc1C(F)(F)F | -13.8 |
| COc1cc(C2SCC(=O)N2c2nnc(C34CC5CC(CC(C5)C3)C4)s2)cc(OC)c1OC (configuration not stated) | -15.5 |
| N#CCC1c2ccccc2CCN1C(=O)Nc1ccc(Cl)cc1 (configuration not stated) | 5.37 |
| CC1(C)CC(=O)C=C(Nc2ccc(Br)cn2)C1 | -15.5 |
| COCCNC(=O)CSCc1c(F)cccc1Cl | -7.74 |
